# From the supplement of paper PMC10338343
# ± gives the standard deviation.
# System: MILI (PIWIL2) piRISC loaded with L1MC piRNA (26 nt)
# Experiment: pre-steady-state target cleavage rate (min^-1); guide: L1MC piRNA 5'p-UAACUAAAUACUAUGCAAGCUGUAGG; MIWI and MILI are mouse PIWI proteins and EfPiwi is from a freshwater sponge; tags in brackets are library labels; higher = faster piRNA-guided slicing of the target
# Conditions: auxiliary factor: 500 nM mouse GTSF1
# Description: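 Cleave-'n-Seq: a library of target RNAs (target site embedded in constant flanks, ACAGCATTCCGCGTTAGTGATATCCG... 5' flank; DNA-blocked outside the site) at 0.1 nM was incubated with 1 nM active mouse MILI or MIWI piRISC (synthetic 5'-monophosphorylated piRNA guide) with or without 500 nM mouse GTSF1 at 33 °C for 1 min to 16 h. Uncleaved targets were sequenced and normalised to non-target controls, and the pooled three trials were fitted to a burst-and-steady-state model to give the pre-steady-state cleavage rate (min^-1; k3 is constrained to at most 1e-4). Sequence is the target site only; target names encode pairing extent (gX:gY) and contiguous / 1-mismatch / 2-mismatch / bulge geometry. Fits with R² ≤ 0 are excluded.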
row,Sequence,pre-steady-state target cleavage rate
1,UCCUGGAUGUGCAUGCAUAGUAUUUAGUAA,0.121 ± 0.017
2,UCCUGGUACAGCAUGCAUAGUAUAUAGUUA,0.241 ± 0.038
3,UCCUGGAUGAGCUUGCAUAGUAUUUAUGUUA,0.102 ± 0.021
4,UCCUGGAUGAGCUUGCAAUAGUAUUUAGUUA,0.00505 ± 0.0031
5,UCCUGGAUGAGCUUGGAUAGUAUUUAGUAA,0.178 ± 0.027
6,UCCUGGAACACUUGCAUAGUAUUUAGUUA,0.194 ± 0.017
7,UCCUGGAUGUGGUUGCAUUGUAUUUAGUUA,0.0353 ± 0.0089
8,UCCUGGAACAGCUAGCAUAGUAAUUAGUUA,0.155 ± 0.018
9,UCCUGGAUCAGCUUGCAUAGUAUUUAGUUU [g2:g22:cont:t1U],0.357 ± 0.019
10,UCCUGGUUCAGCAUGCAUAGUAUUUAGUUA,0.199 ± 0.026
11,UCCUGGAUCAGCUUGCAGAGUAUUUAGUUA,0.111 ± 0.015
12,UCCUGCUACAGCUUGCAUACUAUUUAGUAA,0.0862 ± 0.018
13,UCCUCCUACAGCUUGCAUAGUAUUAAGAUA,0.125 ± 0.032
14,UCCUGGAUGUCGAUGCAUAGUAAUUUGUUA,0.00959 ± 0.0053
15,UCCUGGAUCAGCUUGCAUUGUAUUAAGUUA,0.142 ± 0.016
16,UCCUCCUACAGCUUACAUAGUAUUUAGUUA,0.276 ± 0.016
17,UCCUGGUACACCUUGCAUAGUAUUUUGUUA,0.201 ± 0.054
18,UCCUGGAUGUCGAUGCAUAGUAUUUCGUUA,0.0116 ± 0.0056
19,UCCUGGAUGUCCUUGCAUAGUAUAUUGUUA,0.0329 ± 0.0079
20,UCCUGCUACUGCUUGCAAAGUAUUUAGUUA,0.0928 ± 0.013
21,UCCUGCUGCAGCUUGCAUAGUAUUUAGUUA,0.331 ± 0.024
22,UCCUGGAUGUGCUUGCAUAGUAUCUAGUUA,0.135 ± 0.031
23,UCCUGGAUGUCCUUGCAAACUAUUUAGUUA,0.00732 ± 0.0037
24,UCCUGGUACAGCUUGCAUAGUAUGUUAGUUA,0.184 ± 0.03

# Same assay, conditions: auxiliary factor: none (no GTSF1)
row,Sequence,pre-steady-state target cleavage rate
1,UCCUGGAUGUGCAUGCAUAGUAUUUAGUAA,0.00467 ± 0.0026
2,UCCUGGUACAGCAUGCAUAGUAUAUAGUUA,0.00583 ± 0.0028
3,UCCUGGAUGAGCUUGCAUAGUAUUUAUGUUA,0.00381 ± 0.0034
4,UCCUGGAUGAGCUUGGAUAGUAUUUAGUAA,0.00491 ± 0.0023
5,UCCUGGAACACUUGCAUAGUAUUUAGUUA,0.00651 ± 0.0021
6,UCCUGGAUGUGGUUGCAUUGUAUUUAGUUA,0.00721 ± 0.0036
7,UCCUGGAACAGCUAGCAUAGUAAUUAGUUA,0.00801 ± 0.0026
8,UCCUGGAUCAGCUUGCAUAGUAUUUAGUUU [g2:g22:cont:t1U],0.0189 ± 0.0043
9,UCCUGGUUCAGCAUGCAUAGUAUUUAGUUA,0.0092 ± 0.0032
10,UCCUGGAUCAGCUUGCAGAGUAUUUAGUUA,0.00641 ± 0.002
11,UCCUGGAUCAGCUUGCAUUGUAUUAAGUUA,0.00356 ± 0.0025
12,UCCUCCUACAGCUUACAUAGUAUUUAGUUA,0.00586 ± 0.0026
13,UCCUGCUACUGCUUGCAAAGUAUUUAGUUA,0.00523 ± 0.0021
14,UCCUGCUGCAGCUUGCAUAGUAUUUAGUUA,0.00762 ± 0.0024
15,UCCUGGAUGUGCUUGCAUAGUAUCUAGUUA,0.00366 ± 0.0031
16,UCCUGGUACAGCUUGCAUAGUAUGUUAGUUA,0.00462 ± 0.0027
